Hits are enriched below; roughly 6.7% of the tested compounds scored in any of these assays.
BoNT-A LC inh2: blocks Botulinum neurotoxin A light chain protease | multiplex microsphere protease substrate cleavage, flow cytometry | inhibition, % at 10 µM | 360,000 tested, 0.17% active | AID 588499; in the data active = inhibition above about 30%; inconclusive = no clear call, values can overlap the other calls; note: plate controls were buffer without enzyme for full effect and enzyme alone for no effect
Autofluor counter: flagged as autofluorescent in microsphere protease counterscreen | compound autofluorescence counterscreen, microsphere flow cytometry; stronger effect = higher value | fluorescence intensity (no concentration beside the values) | 360,000 tested, 3.1% active; in the data active = fluorescence intensity above about 16000; inconclusive = no clear call, values can overlap the other calls
FBA Mtb inh: inhibits M. tuberculosis FBA enzyme; P9WQA3; purified M. tuberculosis FBA, fluorescence read-out; inhibition, % at 1 µM; 360,000 tested, 2.3% active;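 note: 0% = vehicle and 100% = reference inhibitor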
Target sequence (P9WQA3 whole entry, looked up): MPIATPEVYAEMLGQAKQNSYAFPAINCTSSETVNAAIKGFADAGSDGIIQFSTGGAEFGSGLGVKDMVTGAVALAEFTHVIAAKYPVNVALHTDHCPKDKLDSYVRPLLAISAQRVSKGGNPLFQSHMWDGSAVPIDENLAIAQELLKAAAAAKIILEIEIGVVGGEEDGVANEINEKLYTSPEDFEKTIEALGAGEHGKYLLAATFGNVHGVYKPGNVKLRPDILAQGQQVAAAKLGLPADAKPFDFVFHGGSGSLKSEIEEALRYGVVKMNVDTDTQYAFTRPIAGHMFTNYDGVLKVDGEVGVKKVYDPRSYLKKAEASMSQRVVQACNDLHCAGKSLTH
BoNT F protease: blocks Botulinum neurotoxin F light chain protease. 360,000 tested, 0.22% active. inhibition, % at 10 µM. AID 588497. Multiplex microsphere protease cleavage assay, flow cytometry; in the data active = inhibition above about 35%, passing the limit was not always enough; inconclusive = no clear call, values can overlap the other calls; note: plate controls were buffer without enzyme for full effect and enzyme alone for no effect
GDH-TPI counter-1: GDH-TPI coupled enzyme inhibition counter-screen; GDH-TPI coupled enzyme counterscreen, NADH absorbance; inhibition, % at 4.8 µM; 360,000 tested, 1.2% active; in the data active = inhibition above about 30%;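 note: 0% = DMSO wells and 100% = wells lacking the enzyme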
Anthrax LF inh2: blocks Bacillus anthracis lethal factor protease; 360,000 tested, 0.12% active; P15917; multiplex microsphere protease cleavage assay, LF; inhibition, % at 10 µM; in the data active = inhibition above about 30%; inconclusive = no clear call, values can overlap the other calls; note: plate controls were buffer without enzyme for full effect and enzyme alone for no effect
Mtb FBA confirm: confirmation of M. tuberculosis fructose-bisphosphate aldolase inhibitors; shares compounds with FBA Mtb inh; purified M. tuberculosis FBA, fluorescence read-out; inhibition, % at 1 µM; 5,600 tested, 78% active; AID 651616;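 note: 0% = vehicle wells and 100% = reference inhibitor wells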
GDH-TPI counter-2: GDH-TPI inhibition counter-screen for FBA inhibitors; 5,600 tested, 81% active; inhibition, % at 1 µM; shares compounds with FBA Mtb inh; GDH-TPI coupled enzyme counterscreen, fluorescence; AID 652141; in the data active = inhibition above about 10%
GDH-TPI dose: inhibits GDH-TPI coupling enzymes in dose response | shares compounds with FBA Mtb inh | GDH-TPI coupled enzyme assay, fluorescence, artifact counterscreen | IC50, µM | 170 tested, 79% active | AID 652145; call rule not given here
* = called active by the depositor; ? = inconclusive; · = not tested or not shown; + = active, no number. Cut-off read from the data, not from the text of the source, unless noted: active = inhibition above about 27%; inactive = the rest.

SMILES	BoNT-A LC inh2	Autofluor counter	FBA Mtb inh	BoNT F protease	GDH-TPI counter-1	Anthrax LF inh2	Mtb FBA confirm	GDH-TPI counter-2	others
COc1ccc(-c2nc3c4ccccc4ccn3c2CN2CCOCC2)cc1OC	1	3652	37*	-5	13	-14	74*	51*
COc1ccc(-c2cc3ccccc3[nH]2)cc1	-3	4508	29*	-14	0	-7	74*	62*
COc1cc2c(cc1OC)C(C1C(=O)CC(C)CC1=O)N(C(=O)CCl)CC2 (stereo unspecified)	0	2572	31*	0	1	0	11	5	GDH-TPI dose=>10
CC(=O)C(Sc1nnnn1-c1ccc(O)cc1)c1ccccc1 (stereo unspecified)	1	3629	-1	21	-4	-2	·	·
CNc1ccc2ncc(-c3ccccc3NC(C)=O)n2n1	0	3987	47*	2	7	-11	0	-4
COc1ccc2[nH]c3nc(SCc4nnc(-c5ccc(C)cc5)o4)nnc3c2c1	0	9525	0	7	13	-3	·	·
CCCCn1c(N)c(N(CC(C)C)C(=O)CSc2n[nH]c(-c3ccc(C)cc3)n2)c(=O)[nH]c1=O	·	·	67*	·	14	·	70*	44*
CN1CCN(c2nc3ccccn3c(=O)c2C=O)CC1	-2	3814	14	-17	21	-4	·	·
N#CC12COC3(CCCCC3C1(C#N)C#N)OC2=N (stereo unspecified)	0	5337	39*	-4	9	0	75*	61*
CCOc1c2ccc(C(=O)N[C@H](C)C3CCCCC3)cc2nn1CCOC	0	2845	106*	-3	17	4	78*	68*
CCOc1cc(C2Nc3ccccc3C(=O)N2c2ccccc2)c(Br)cc1OCC(=O)O (stereo unspecified)	0	1996	39*	-1	9	-5	105*	84*
COc1ccc(N/C=C(\C#N)c2ccc(OCCCF)cc2)cc1	0	4621	-3	-12	28	-5	·	·
Cc1cc(OCC(=O)NCCCN2CCOCC2)c2c(C)cc(=O)oc2c1	0	5908	61*	7	5	0	138*	142*
COc1cccc2c(=O)c(SC(F)(F)C(F)C(F)(F)F)c(C)[nH]c12 (stereo unspecified)	0	4455	35*	-9	14	-3	114*	100*
Cc1ccc(S(=O)(=O)Nc2cccc(C(=O)NCc3ccc(S(N)(=O)=O)cc3)c2)cc1	1	3961	27*	-12	5	4	156*	128*
CCOC(=O)CSc1nnc(CNC(=O)c2ccc(OC)cc2)n1-c1ccc(OC)cc1	1	8938	0	8	15	4	·	·
COC(=O)c1coc(-c2ccc(C)cc2)c1C(=O)OC	0	4359	0	-1	-6	0	·	·
Cc1ccccc1-c1nnc(-c2ccccc2)o1	0	2920	3	-11	-2	-2	·	·
CN(Cc1ccccn1)C(=O)CC1C(=O)NCCN1Cc1cccc(Oc2ccccc2)c1 (stereo unspecified)	1	2223	32*	-2	6	-1	165*	122*
CC(C)NS(=O)(=O)c1ccc(NC(=O)C(C)Oc2ccc(C(=O)c3ccccc3)cc2)cc1 (stereo unspecified)	1	2044	-3	3	2	2	·	·
COc1cc(C2C(C#N)=C(N)N(N(C)C)C3=C2C(=O)CC(C)(C)C3)ccc1O (stereo unspecified)	-4	3805	3	?	1	1	·	·
CCCCC(=O)Nc1ccc2c(c1)nc1n2CCOC1	-1	10010	2	-4	-1	-5	·	·
COc1ccc(CNCc2ccc(OC)c3ccccc23)cc1	-2	4253	57*	-5	-2	-8	11	-5	GDH-TPI dose=>10
O=C(CCCN1C(=O)c2cccc3cccc(c23)C1=O)NC1CCS(=O)(=O)C1 (stereo unspecified)	0	5382	40*	4	9	-10	56*	57*
Cc1ccc(O)c(-c2cc3ccccc3[nH]2)c1	0	23551*	52*	-4	16	-7	71*	45*
SMILES	BoNT-A LC inh2	Autofluor counter	FBA Mtb inh	BoNT F protease	GDH-TPI counter-1	Anthrax LF inh2	Mtb FBA confirm	GDH-TPI counter-2	others
CCOc1ccc(/C=N/n2cc(-c3ccccc3)[nH]c2=S)cc1	-1	4671	67*	-2	29	8	89*	80*
CCCN(CCC)CCNC(=O)c1cc2c(-c3ccccc3F)nn(C)c2s1	-3	4314	87*	?	7	-3	100*	81*
COc1ccccc1-c1cc(C(=O)N2CCCC2)no1	2	5861	-7	8	-5	2	·	·
CCOC(=O)COc1ccc2c3c(c(=O)oc2c1C)CCC3	0	4069	17	-1	7	-2	·	·
Cc1cc(O)c(-c2cc(O)c(C)cc2O)cc1O	2	3594	37*	4	-6	-8	104*	82*
CC(=O)Oc1ccc(-c2cc3c(OC(C)=O)cc(OC(C)=O)cc3oc2=O)cc1	0	5055	92*	0	8	0	171*	195*
Cn1c(CN2CCN(C(=O)c3ccco3)CC2)nc2cc([N+](=O)[O-])ccc21	-5	7158	2	-3	15	-5	·	·
O=C1OCc2cccc3cccc1c23	0	8123	50*	0	23	-2	198*	174*
CCCCc1cc(=O)oc2cc(C)cc(OCC(=O)N[C@@H](CSCc3ccccc3)C(=O)O)c12	0	4141	46*	-6	10	-2	128*	99*
CCCCS(=O)(=O)Nc1ccc2ncn(C)c(=O)c2c1	0	10473	35*	-5	1	0	-3	-5
CCN(CC(=O)Nc1c(F)cccc1F)C(=O)c1ccc(-n2cncn2)c([N+](=O)[O-])c1	5	4702	-4	7	-3	1	·	·
COc1cc(OC)cc(C(=O)N2CCCC(c3nc(-c4ccc(C)o4)no3)C2)c1 (stereo unspecified)	2	4465	31*	0	1	-5	2	-6
COc1ccccc1Oc1coc2c(CN3CCN(C)CC3)c(O)ccc2c1=O	0	11454	80*	-1	17	-1	91*	73*
Cc1cc(C)c2c(=O)[nH]c(SCC(=O)N3CCOCC3)nc2n1	0	4082	6	-3	0	-1	·	·
Cc1cccc(N2CCN(C(=O)CCCn3c(=O)[nH]c4ccsc4c3=O)CC2C)c1 (stereo unspecified)	-2	3040	-4	3	16	10	·	·
Cc1cccc(C2Nc3ccccc3C(=O)N2CCc2ccccc2)n1 (stereo unspecified)	0	9542	73*	7	18	7	+	+
CC(OC(=O)c1ccccc1NCCO)C(=O)NCC(=O)Nc1ccc(F)c(F)c1F (stereo unspecified)	0	5599	91*	-1	0	-5	128*	97*
CC(C)OCCCNC(=O)c1cc(-c2cccs2)nc2ccccc12	0	3570	93*	-11	17	-12	88*	83*

Bioassay records (PubChem BioAssay)
